Screening results deposited in PubChem BioAssay by The Scripps Research Institute Molecular Screening Center.
Compounds with a hit are over-represented: about 2.4% of the library has one in this group of screens.
CHO-K1 Ca PAM – M1 PAM counterscreen hit in parental CHO-K1 cells. activation, % at 3 µM. 0.02% of 360,000 active. ATP EC20, Fluo-8 calcium fluorescence; 0% at ATP EC20, 100% at ATP max. AID 602247;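 active = activation above the run cutoff, the mean activation of all test compounds plus 3 SD, cut at about 40% in these data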;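 also: peak over basal fluorescence ratio in a 140 s read after ATP addition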
CHRM1 antagonist – blocks human M1 muscarinic receptor; P11229; CHO-K1 hM1, Fluo-8 calcium fluorescence, ACh EC80 antagonist; inhibition, % at 3 µM; 1.3% of 360,000 active;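 active = percent inhibition above its own plate's cutoff, namely the mean of that plate's compound wells plus 3 SD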;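 also: peak over basal fluorescence ratio during 140 s after agonist addition; 0% = ACh EC80 plus DMSO and 100% = DMSO alone without agonist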
Target sequence (P11229 whole entry, looked up): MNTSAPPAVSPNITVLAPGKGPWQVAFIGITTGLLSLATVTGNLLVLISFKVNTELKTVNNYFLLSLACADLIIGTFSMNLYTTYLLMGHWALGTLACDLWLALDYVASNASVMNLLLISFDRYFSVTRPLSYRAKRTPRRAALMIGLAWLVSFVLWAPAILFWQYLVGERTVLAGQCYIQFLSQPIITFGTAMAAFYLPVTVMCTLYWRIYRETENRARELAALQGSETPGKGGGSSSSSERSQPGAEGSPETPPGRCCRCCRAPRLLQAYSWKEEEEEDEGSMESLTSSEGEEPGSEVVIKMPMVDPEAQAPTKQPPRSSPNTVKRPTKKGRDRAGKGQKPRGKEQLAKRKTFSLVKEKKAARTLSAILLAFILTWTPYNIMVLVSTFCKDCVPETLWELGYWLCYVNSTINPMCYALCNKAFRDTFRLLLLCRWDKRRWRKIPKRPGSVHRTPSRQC
M1 ag – activates human CHRM1 receptor; 0.33% of 360,000 active; activation, % at 3 µM; P11229; CHO-K1 hM1, Fluo-8 calcium fluorescence, agonist mode; 0% DMSO, 100% acetylcholine EC100;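 active = activation above the run's mean compound activation plus 3 SD, cut at about 16% in these data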;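 also: peak over basal fluorescence ratio within a 140 s kinetic read after compound addition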
M1 PAM – positive allosteric modulators of human M1 muscarinic receptor; activation, % at 3 µM; 0.088% of 360,000 active; CHO-K1 hM1, Fluo-8 calcium fluorescence, ACh EC20; 0% = ACh EC20, 100% = maximal ACh; AID 588819; in the data active = activation above about 19%, passing the limit was not always enough
CHO-K1 Ca antag – M1 antagonist counterscreen hit in parental CHO-K1 cells. ATP-induced calcium, Fluo-8 fluorescence. AID 602250. 0.6% of 360,000 active. inhibition, % at 3 µM;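 active = inhibition above a per-plate cutoff, the plate's mean sample inhibition plus 3 SD, cut at about 24% in these data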;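 also: 0% = DMSO plus EC80 ATP and 100% = DMSO alone without ATP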
M1 ag parental – M1 agonist counterscreen hit in parental CHO-K1 cells | Fluo-8 calcium fluorescence; scaled to maximal ATP response, vehicle zero | 0.48% of 360,000 active | activation, % at 3 µM; in the data active = activation above about 15%;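 also: untransfected CHO-K1 host cells lacking M1 receptor as counterscreen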
The depositor's hits bear a star.

SMILES	CHO-K1 Ca PAM	CHRM1 antagonist	M1 ag	M1 PAM	CHO-K1 Ca antag	M1 ag parental
CC(C)Oc1cccc(-c2cc(C(=O)N3CCN(S(C)(=O)=O)CC3)c3ccccc3n2)c1	15	-3	4	0	7	5
Cc1cc(C)nc(NCCCc2ccccc2)n1	24	7	-5	-6	-10	1
COc1ccc(CN2CCCC(C(=O)Nc3cccc(-n4cccn4)c3)C2)cc1 (stereo unspecified)	-10	16	-3	-15	-9	1
Cc1ccc(C(C)C)c(OCCNC(=O)c2cncc(Br)c2)c1	11	4	3	6	-3	2
CCOC(=O)/C(C#N)=C/C=C1\C=Cc2ccccc2N1CC	8	0	-11	6	-11	3
COc1ccc(-c2c[n+](CC(=O)N3c4ccccc4Sc4ccccc43)c3n2CCC3)cc1	13	86*	-8	-27	-12	0
O=C(CCN1C(=O)/C(=C\c2cccc(Br)c2)SC1=S)N1CCOCC1	-3	-2	-1	-6	-6	1
CCOc1ccc(S(=O)(=O)N2CCN(CCNS(=O)(=O)c3ccc(C)cc3)CC2)cc1	-3	-9	-4	4	-12	1
CC[N+](CC)(CC)CCC(O)(c1ccccc1)C1CCCCC1 (stereo unspecified)	13	98*	-5	-25	-7	1
CCN(CC)CCN1c2ccccc2Sc2ccccc21	5	100*	-5	-24	-4	5
O=C(N/N=C/c1ccccc1)c1ccc(N2CCOCC2)c([N+](=O)[O-])c1	15	3	-5	1	-4	1
Clc1ccc(SCCOCCN2CCCCCC2)cc1	-2	42*	-7	-27	4	1
O=[N+]([O-])c1ccc(C[n+]2ccc(Cc3ccccc3)cc2)cc1	16	28*	-14	-31	-6	0
COc1ccccc1N1CCN(Cc2cnc3ccc(Cl)cn23)CC1	22	2	-2	2	-16	7
Cc1noc(/C=C/c2ccco2)c1S(=O)(=O)N1CCC(C(=O)N2c3ccccc3CC2C)CC1 (stereo unspecified)	-9	15	-2	-2	26*	0
C[C@@H](c1ccccc1)N1Cc2ccccc2Oc2cc(Br)ccc2S1(=O)=O	-11	4	-4	-3	0	1
COc1ccc(CCNc2oc(Cc3cccc4ccccc34)nc2C#N)cc1OC	-5	15	-3	-3	17	1
Cc1ccc(NC(=S)NC2CCSc3ccccc32)cc1 (stereo unspecified)	-9	79*	-12	-36	-1	7
Cc1cccc(N2CCN(S(=O)(=O)c3ccc4c(c3)CCCN4C(=O)C3CCC3)CC2C)c1 (stereo unspecified)	-16	-1	-3	8	3	0
CCn1c(C)c(C(C)=O)c(NCc2ccccc2)nc1=S	0	51*	-9	-22	17	-1
COc1ccccc1CNC(=O)C1COc2ccccc2O1 (stereo unspecified)	14	-8	-3	4	-2	0
CC(=O)c1cc2c(cc1NC(=O)c1ccco1)OCCO2	-11	17	-5	-9	25*	0
COc1cc(NC(=O)C(C)N2CCN(C(=O)C3CC3)CC2)cc(OC)c1 (stereo unspecified)	12	-22	-4	18	-16	0
CCOC(=O)C1=CN(Cc2ccco2)S(=O)(=O)N(C)C1c1ccc2ccccc2c1 (stereo unspecified)	0	-3	-3	0	-9	0
CC1CCCN(S(=O)(=O)c2ccc(NC(=O)CNC3CCCC3)cc2)C1 (stereo unspecified)	22	-7	-12	-2	-23	4
COCCNC(=O)c1ccc(CN2CCC(Cc3ccccc3)CC2)cc1	10	43*	-9	-25	-9	0
O=C(Nc1nnc(SCc2ccccn2)s1)C1CC(=O)N(c2ccc(F)cc2)C1 (stereo unspecified)	-27	25*	-2	1	3	0
CSCCC1NC(=S)N(Cc2ccccc2)C1=O (stereo unspecified)	12	-7	-3	0	-10	2
Cc1ccccc1S(=O)(=O)Cc1ccc(C(=O)NCCCN2CCC(C)CC2)o1	18	-6	-6	3	-6	1
